Screens from PubChem.
BLM helicase inh: inhibitors of human Bloom syndrome helicase BLM; P54132; recombinant BLM DNA unwinding, fluorescence dequenching; Potency, µM (series often up to 56.1 µM), without a hit: at the highest dose activity change, negative = inhibition, most hits filed as inhibitors; actives 0.2% (n = 350,000); AID 2528;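 further: plate controls were vehicle for no effect and no enzyme for full effect; nearly all actives have a fitted effect of over 35% in size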
RECQ1 inh-1: RECQ1 (human) helicase inhibition; AID 2549; P46063; Potency, µM (highest dose often 57.3 µM), for inactives: top-dose activity, negative = inhibition, hits mostly inhibitors; actives 0.54% (n = 240,000); RECQ1 DNA unwinding, red fluorescence kinetic read;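 further: plate controls were vehicle for no effect and no enzyme for full effect; nearly all actives have a fitted effect of over 30% in size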
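RECQ1T1 50 nM; forked duplex (20 bp + 30-nt ss tails) 200 nM, ATP 2 mM final; pH 8.0, 2 mM MgCl2, 2.5 ug/ml poly(dI-dC); 15 min compound preincubation; discontinuous kinetic read over 2 h at RT.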
APEX1 inh: inhibitors of human APE1 endonuclease. Potency, µM (top dose mostly 65.8 µM), without a hit: top-dose activity change, negative = inhibition, hits mostly inhibitors. actives 0.35% (n = 350,000). recombinant APE1, TAMRA/BHQ-2 abasic DNA cleavage fluorescence;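 further: plate controls were vehicle for no effect and reference inhibitor for full effect; nearly all actives have a fitted effect of over 55% in size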
Target sequence (P27695 whole entry, looked up): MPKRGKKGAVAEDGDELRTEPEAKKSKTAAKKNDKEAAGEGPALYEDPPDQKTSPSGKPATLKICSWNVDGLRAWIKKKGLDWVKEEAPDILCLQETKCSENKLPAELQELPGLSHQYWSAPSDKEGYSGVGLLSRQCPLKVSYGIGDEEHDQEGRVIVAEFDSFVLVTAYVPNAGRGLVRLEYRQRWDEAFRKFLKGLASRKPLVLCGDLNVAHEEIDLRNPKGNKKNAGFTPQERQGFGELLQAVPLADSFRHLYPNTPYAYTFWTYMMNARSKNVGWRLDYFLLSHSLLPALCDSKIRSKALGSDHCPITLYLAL
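Readout is kinetic fluorescence (ex 525, em 598 nm) from cleavage of 50 nM TAMRA/BHQ-2 THF abasic duplex by 0.75 nM APE1, compound added 15 min beforehand at RT.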
FEN1 inh: blocks human flap endonuclease 1; Recombinant FEN1 flap cleavage, fluorescence, 15 min; Potency, µM (top dose mostly 114 µM), for inactives: top-dose activity change, negative = inhibition, most hits filed as inhibitors; actives 0.35% (n = 390,000); AID 588795; further: nearly all actives have a fitted effect of over 65% in size
Target sequence (P39748 whole entry, looked up): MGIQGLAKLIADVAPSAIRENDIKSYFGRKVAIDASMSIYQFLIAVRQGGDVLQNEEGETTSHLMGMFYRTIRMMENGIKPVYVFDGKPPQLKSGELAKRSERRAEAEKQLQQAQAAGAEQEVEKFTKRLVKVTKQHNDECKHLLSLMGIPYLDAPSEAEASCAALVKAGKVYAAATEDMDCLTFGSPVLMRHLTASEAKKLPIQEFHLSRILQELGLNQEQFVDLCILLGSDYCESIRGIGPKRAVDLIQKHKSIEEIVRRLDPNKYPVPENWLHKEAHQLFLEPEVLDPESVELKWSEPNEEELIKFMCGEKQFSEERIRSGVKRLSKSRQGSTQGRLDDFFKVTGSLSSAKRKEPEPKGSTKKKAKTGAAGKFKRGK
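With each library titrated from low to high concentration, compounds met 10 nM FEN1 for 15 min at room temperature before 50 nM substrate was added; readings at 0 and 15 min fed four-parameter Hill curve fits.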
TDP1 block: inhibitors of human tyrosyl-DNA phosphodiesterase TDP1; recombinant TDP1, AlphaScreen DNA substrate cleavage; AID 485290; actives 0.28% (n = 350,000); Q9NUW8; Potency, µM (highest dose often 130 µM), for the others: at the top dose activity change, negative = inhibition, usual class: inhibitors; further: nearly all actives have a fitted effect of over 40% in size
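Enzyme-compound mixtures sat 15 min at room temperature, followed by a 5 min reaction with 15 nM final substrate and 10 min with AlphaScreen beads. Recombinant human Tdp1 was used at 1 nM final.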
RECQ1 conf: confirmation of human RECQ1 helicase inhibitors. shares compounds with RECQ1 inh-1. Potency, µM (doses to about 229 µM), inactives show at the top dose activity change, negative = inhibition, hits mostly inhibitors. RECQ1 helicase DNA unwinding, fluorescence. actives 28% (n = 610). AID 2708; further: nearly all actives have a fitted effect of over 45% in size
ADP FP counter: displaces ADP in a fluorescence polarization counter-screen for RECQ1 hits; shares compounds with RECQ1 inh-1; ADP fluorescence polarization displacement counterscreen; Potency, µM (doses to about 228 µM), without a hit: top-dose activity change, negative = inhibition, most hits filed as inhibitors; actives 27% (n = 530); AID 2711; further: nearly all actives have a fitted effect of over 45% in size
RECQ1 inh-2: confirmation of human RECQ1 helicase inhibitors; shares compounds with RECQ1 inh-1; recombinant RECQ1 DNA unwinding, red fluorescence; Potency, µM (series often up to 119 µM), inactives show top-dose activity, negative = inhibition, most hits filed as inhibitors; actives 15% (n = 1,100); AID 504841; further: nearly all actives have a fitted effect of over 50% in size
The depositor's hits bear a star; i = inactive; ? = inconclusive; · = not tested or not shown; [ ] = another dose, or the depositor's remark. In the library only some 0.92% were active in any assay of this set; here they are far more common. The call rests on the fitted dose curve; in most records, active means well fitted curve in the direction sought with a large enough effect; inconclusive means small, poorly fitted or top-dose-only effect, or another doubt; inactive means no such curve, though single readings can be large; an effect the other way counts as inactive or inconclusive. Unless noted, on the % scale 0 is the no-effect control and ±100 the full control effect; potency means the concentration at half of the fitted maximal effect.

SMILES | BLM helicase inh | RECQ1 inh-1 | APEX1 inh | FEN1 inh | TDP1 block | RECQ1 inh-2 | others
O=C(Cn1ncc2c(=O)oc3ccccc3c21)NCc1ccccc1Cl | -9% | · | · | 1% | 6% | ·
COc1ccccc1C(=O)Nc1ccc(-c2nnc(SCC(=O)O)n2C)cc1 | -4% | i | -5% | -1% | 5% | · | RECQ1 conf=17%;ADP FP counter=-11%
CC(C)NS(=O)(=O)c1ccc(NC(=S)NC(=O)c2ccc(-c3ccccc3)cc2)cc1 | -9% | ? | -5% | -8% | 4% | -7%
Cc1cc2ccccc2n1CCNC(=O)c1ccc(S(=O)(=O)N2CCCCC2)cc1 | -29% | 28µM* | ? | -9% | 10% | 79µM*
Nc1cc2nc3ccccc3oc-2cc1=O | -14% | ? | 1% | ? | -8% | ?
COc1ccc(-c2cc(C(=O)OCC(=O)N3CCOCC3)c3ccccc3n2)cc1 | · | · | -12% | -29% | -5% | ·
Cn1nnnc1SCC(=O)c1ccco1 | -1% | 0% | 8% | -5% | -11% | ·
Nc1cc(-c2ccccc2)c[nH]c1=O | · | · | · | · | 3% | ·
O=[S+]1([O-])N=C(Oc2cccnc2)c2ccccc21 | · | · | · | · | 1% | ·
O=C(O)CCC(=O)N1N=C(c2ccco2)CC1c1cccs1 (configuration not stated) | -2% | -4% | 5% | 9% | -3% | · | RECQ1 conf=-4%;ADP FP counter=5%
c1nc(NCCc2cnc[nH]2)c2ccc(-c3ccc4c(c3)OCO4)cc2n1 | · | · | · | · | 7% | ·
O=C(Cn1ncc(Cl)c(Cl)c1=O)N1CCN(Cc2ccccc2)CC1 | -18% | 32µM* | 9% | 20% | 4% | -14%
O=C(O)/C(=C\c1ccccc1Cl)c1ccc(S(=O)(=O)N2CCCCC2)s1 | -16% | 3% | 24% | -5% | -3% | · | RECQ1 conf=126µM*;ADP FP counter=-9%
COc1ccc2cc(C(=O)Nc3ccc(S(N)(=O)=O)cc3)sc(=O)c2c1OC | -9% | -16% | ? | -21% | 3% | ·
Nc1ccc(N=Nc2ccccc2)c2ccccc12 | -14% | -18% | 56% | -9% | 11% | ·
Nc1nc2[nH]cc(CCc3ccc(C(=O)NC(CCC(=O)O)C(=O)O)cc3)c2c(=O)[nH]1 (configuration not stated) | 2% | · | · | · | · | ·
O=C(OCC#CCSc1nnc(-c2cccc3ccccc23)o1)c1sc(Cl)c(Cl)c1Cl | · | · | · | · | -2% | ·
CCOc1ccccc1NC(=O)CN(C)S(=O)(=O)c1cnc[nH]1 | -1% | 16µM* | -3% | 3% | -1% | -2% | RECQ1 conf=-1%[114 µM];ADP FP counter=8%[91.9 µM]
CCn1c(=O)c(=O)[nH]c2cc(C(=O)N3CCN(c4ccccc4F)CC3)ccc21 | -3% | 25µM* | 0% | 3% | 2% | 79µM*
NC(=O)NC(=O)COC(=O)c1ccc(OC(F)(F)F)cc1 | 1% | i | 0% | 21% | 1% | ·
CC[C@H]1OC(=O)C[C@@H](O)[C@H](C)[C@@H](O[C@@H]2O[C@H](C)[C@@H](O)[C@H](N(C)C)[C@H]2O)[C@@H](CCN2C[C@H](C)C[C@H](C)C2)C[C@@H](C)C(=O)/C=C/C(C)=C/[C@@H]1CO[C@@H]1O[C@H](C)[C@@H](O)[C@@H](OC)[C@H]1OC | · | · | -2% | · | · | ·
O=C(O)CCCCn1c(SCc2ccccc2Cl)nc2ccsc2c1=O | -1% | -9% | 13% | 8% | 6% | · | RECQ1 conf=10%;ADP FP counter=3%
CCOC(=O)C1(CCc2ccccc2)CCN(C(=O)C2CCCO2)CC1 (configuration not stated) | -2% | ? | -2% | -15% | · | 2%
CC(NC(=O)c1cnc2ccccc2n1)c1ccccc1 (configuration not stated) | -12% | · | -8% | -10% | · | ·
COc1cc(OC)c2c(=O)c(O)c(-c3ccc(OC)c(OC)c3)oc2c1 | -3% | -23% | 0% | · | 10% | ·
SMILES | BLM helicase inh | RECQ1 inh-1 | APEX1 inh | FEN1 inh | TDP1 block | RECQ1 inh-2 | others
COC(=O)C1=C(C(=O)OC)[C@@H]2N(Cc3ccccc3)c3ccccc3[C@@]23C[C@@H](C(=O)OC)N=C3N1 | 0%[12.4 µM] | ? | -3%[12.4 µM] | -5% | 10%[12.3 µM] | -8%
CCOc1cc(NC(=O)c2cnccn2)c(OCC)cc1NC(=O)c1cccc(F)c1 | -1% | -2% | -1% | · | 0% | · | RECQ1 conf=9%;ADP FP counter=?
CS(=O)(=O)N1CCC2(CCCN(c3cccc(-c4ccccc4)c3)C2)CC1 | -4% | 28µM* | 8% | · | · | ?
CC(=O)NCCNc1ncnc2ccc(-c3ccc4c(c3)OCO4)cc12 | 3% | i | 8% | · | · | ·
O=C(O)CCc1nn2c3ccccc3n(CC(=O)c3cccs3)c2nc1=O | -4% | 2% | -2% | 14% | 4% | · | RECQ1 conf=7%;ADP FP counter=-4%
Cc1cccc(NC(=O)CS(=O)(=O)c2nc(-c3ccccc3)cn2-c2cccc(Cl)c2)c1C | -9% | · | · | 4% | 3% | ·
N#Cc1nc(Nc2cccc3ccccc23)nc(NC2CCCC2)n1 | · | · | · | · | 2% | ·
O=C(NCCO)c1cc2c([nH]c3ccccc32)c(-c2ccc(F)cc2)n1 | -3% | · | 15% | ? | · | ·
NNc1nc2sc3c(c2c(=O)n1Cc1ccccc1)CCC3 | -12% | -3% | -9% | -1% | · | ·
CCCCC(NC(=O)Cc1c(C)c2cc3c(C)c(C)oc3c(C)c2oc1=O)C(=O)O (configuration not stated) | 2% | · | 13% | 5% | · | ·
Cn1cc(CNC(=O)c2cnn3c2NC(=C2CC2)C=C3C(F)F)cn1 | · | · | 8% | · | · | ·
Cc1c(C(=O)O)sc2nc(/C=C/c3cccc(F)c3)[nH]c(=O)c12 | -7% | · | ? | ? | · | ·
CCCN1C(=O)/C(=C/c2ccc(C)o2)SC1=Nc1ccc(OC)cc1 | -6% | ? | -6% | -3% | 9% | -26%
CCOc1ccccc1N(CC)C(=O)c1noc2c1COc1ccc(C)cc1-2 | -2% | · | · | 1% | 4% | ·
COc1ccc(-c2cc(C(=O)O)no2)cc1 | 7% | ? | 6% | -3% | 9% | 4%
